The source of these data is PubChem BioAssay (NCATS).

Records with an inconclusive call do not appear. A call without a number means that no potency is given here. Activity calls are given as the source filed them. The call rests on the fitted dose curve; in most records, active means well fitted inhibition curve with a large enough effect; inconclusive means small, poorly fitted or top-dose-only effect, or effect the other way; inactive means flat fitted curve, though single readings scatter.

Sequence of ATP-dependent 6-phosphofructokinase (Trypanosoma brucei brucei) (O15648 whole entry, looked up): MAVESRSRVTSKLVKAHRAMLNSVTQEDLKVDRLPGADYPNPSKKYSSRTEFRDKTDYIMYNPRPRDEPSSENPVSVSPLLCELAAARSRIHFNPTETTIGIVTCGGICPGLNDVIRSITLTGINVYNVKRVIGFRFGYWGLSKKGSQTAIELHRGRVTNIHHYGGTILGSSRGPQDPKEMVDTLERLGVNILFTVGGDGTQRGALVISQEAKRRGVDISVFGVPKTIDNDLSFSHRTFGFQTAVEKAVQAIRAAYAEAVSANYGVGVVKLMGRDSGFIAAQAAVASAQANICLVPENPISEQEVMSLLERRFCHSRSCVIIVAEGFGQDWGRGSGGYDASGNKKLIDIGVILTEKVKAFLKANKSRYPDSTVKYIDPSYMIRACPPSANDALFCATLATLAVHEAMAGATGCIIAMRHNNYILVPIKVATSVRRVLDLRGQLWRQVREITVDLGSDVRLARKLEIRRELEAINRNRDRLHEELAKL

In this assay the target is ATP-dependent 6-phosphofructokinase (Trypanosoma brucei brucei) (UniProt O15648). In words: qHTS Assay to Find Inhibitors of T. brucei phosphofructokinase: hit validation (AID 492961).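 Further: luminescence reports ADP formed as PFK phosphorylates fructose-6-phosphate with ATP.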 To be noted: T. brucei PFK, ADP-Glo luminescence; series mostly up to 51.4 µM. In a few lines:
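In this biochemical qHTS validation, titrated compounds were tested against 1.25 nM PFK with 0.1 mM ATP and 0.5 mM F6P. Percent activity came from controls lacking or containing enzyme.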
Background: In qHTS, concentration-response curves come from the screen itself.
For `CCOC(=O)c1ccc(O)cc1`, the Potency result is “inactive”.
Regarding `O=S(=O)(O)NC1CCCCC1`, the Potency entry is “inactive”.
As for `CCCCN1CCCC[C@H]1C(=O)Nc1c(C)cccc1C`, the Potency result is “inactive”.
As to `CCN(CC)CCNC(=O)c1c(C)[nH]c(/C=C2\C(=O)Nc3ccc(F)cc32)c1C`, the Potency result is “inactive”.
In the case of `c1ccc(CN(CC2=NCCN2)c2ccccc2)cc1`, the Potency result was “inactive”.
For `CCC(=O)Nc1ccc(O)cc1`, the Potency result was “inactive”.
The value for `O=c1[nH]c(=O)c2[nH]c(=O)[nH]c2[nH]1` was “inactive”; that for `Cc1ncc(COP(=O)(O)O)c(C=O)c1O` was “inactive”; that for `Nc1ccc(S(=O)(=O)NC(=O)c2ccccc2)cc1` was “inactive”.
For `COc1ccccc1O`, the Potency entry is “inactive”.
Turning to `CC(=O)Nc1ccc(/C=N/NC(N)=S)cc1`, the Potency entry is “inactive”.
On to `NC(=O)N/N=C/c1ccc([N+](=O)[O-])o1`, for which the Potency entry was “inactive”.
To `O=C1O[C@H]([C@@H](O)CO)C(O)=C1O` belongs “inactive”; to `NS(=O)(=O)c1cc2c(cc1Cl)NC(CSCc1ccccc1)=NS2(=O)=O`, “inactive”; to `NCCNCCNCCNCCN`, “inactive”.
The value for `CC12CCC(CC1)C(C)(C)O2` was “inactive”; that for `CC[C@@]1(c2ccccc2)NC(=O)N(C)C1=O` was “inactive”; that for `[Cl][In]([Cl])[Cl]` was “inactive”.
To `O=C(Oc1ccccc1C(=O)O)c1ccccc1O` belongs “inactive”.
For `COc1cc(C(=O)N2CCOCC2)cc(OC)c1OC`, the Potency result is “inactive”.
To `O=C(O)c1ccccc1O` belongs “inactive”; to `CN1CCCCC1CCN1c2ccccc2Sc2ccc(S(C)=O)cc21` (stereo not given), “inactive”; to `O=C(O)COc1nn(Cc2ccccc2)c2ccccc12`, “inactive”.
For the compound `NC(CSCC(=O)O)C(=O)O` (stereo not given), the Potency result was “inactive”.
To `CC(=O)CCC(=O)O` belongs “inactive”; to `CCOc1nc2cccc(C(=O)O)c2n1Cc1ccc(-c2ccccc2-c2nn[nH]n2)cc1`, “inactive”.
Turning to `Cc1cc2c(cc1S(N)(=O)=O)S(=O)(=O)CCC2`, the Potency result is “inactive”.
As to `COc1ccc(S(=O)(=O)Nc2nnc(CC(C)C)s2)cc1`, the Potency entry is “inactive”.
The value for `CC(=O)Oc1ccc(C2(c3ccc(OC(C)=O)cc3)C(=O)Nc3ccccc32)cc1` was “inactive”; that for `CCCCN(CCCC)CC(O)c1cc(Cl)cc2c1-c1ccc(Cl)cc1/C2=C/c1ccc(Cl)cc1` (stereo not given) was “inactive”; that for `COc1ccc2c(c1)C(=O)N(CCc1ccc(S(=O)(=O)NC(=O)NC3CCCCC3)cc1)C(=O)C2(C)C` was “inactive”.
Take `CC1(C)[C@@H]2CC[C@@]1(C)C(=O)C2`: the Potency entry is “inactive”.
The value for `CCN(CC)CCNC(C(=O)OCCC(C)C)c1ccccc1` (stereo not given) was “inactive”; that for `CCCCCCCCCCCCOS(=O)(=O)O` was “inactive”; that for `CC(C)(C)C(=O)NCCCC(=O)O` was “inactive”.
